Out of some 5,500 compounds screened, about 2,000 (36%) were called active. Not shown: some 18% with an inconclusive outcome. Rule as the data show it: active = normalized growth mostly below about 0.91 (no sharp cut-off); inconclusive = no clear call, values can overlap the other calls; inactive = mostly above about 0.92. This is one part of the list.
Assay: chemical genetic growth profiling, strain panel (AID 1159580);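 also: tested at 20 µM; growth read once vehicle control cultures reached saturation at 30 °C; 1 = growth at the plate median or of vehicle wells; lower values mean less growth of the strain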
Conditions: S. cerevisiae deletion strains, growth OD

Measured: normalized growth

CCNC(=O)[C@H]1O[C@@H](n2cnc3c(N)nc(NCCc4ccc(CCC(=O)O)cc4)nc32)C(O)[C@H]1O (some centres undefined)
inactive: locus YAL040C, strain CLN3, hits give low values 0.963 | locus YCL061C, strain MRC1 (second series), hits give low values 0.991 | locus YDR363W, strain ESC2, hits give low values 0.972 | locus YER002W, strain NOP16, hits give low values 0.995 | locus YGR078C, strain PAC10, hits give low values 0.992 | locus YJR075W, strain HOC1, hits give low values 0.999 | locus YMR307W, strain GAS1, hits give low values 1 | locus YNL153C, strain GIM3, hits give low values 1 | locus YNL175C, strain NOP13, hits give low values 0.98 | locus YNL197C, strain WHI3, hits give low values 0.981 | locus YNL224C, strain SQS1, hits give low values 1.03 | locus YOR083W, strain WHI5 (second series), hits give low values 0.978 | locus YPL055C, strain LGE1, hits give low values 0.953 | locus YPL241C, strain CIN2, hits give low values 0.976

Source: PubChem BioAssay AID1159580 (chemical genetic matrix, 2015)
